Inconclusive results are not listed. Active and inactive are the calls of the source. How the source made its calls, unless noted: active means hit-call score of the fitted dose curve at least 0.9, where 1 is the maximum; inactive means score below 0.9.
Experiments:
[1] = ATG_NFI_CIS: Attagene CIS-FACTORIAL HepG2 Assay for human Nuclear Factor I (NFI) (AID 2282989); details: HepG2 cis-regulatory reporter, NFI response element transcription; actives raise or lower the signal
Procedure, shortened: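 Transfected HepG2 liver cells, exposed 24 h, supplied total RNA for oligo(dT) reverse transcription and reporter-specific PCR. Labelled, HpaI-cut fragments were sized by capillary electrophoresis; DMSO set the baseline for bidirectional fitting.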

[2] = biological target: Myc proto-oncogene protein (Homo sapiens) (UniProt P01106); assay: ATG_Myc_CIS: Attagene CIS-FACTORIAL HepG2 Assay for human Myelocytomatosis (Myc) Proto-Oncogene Transcription Factor (AID 2282990); details: HepG2, Attagene cis-reporter transcription factor activity; actives raise or lower the signal
Procedure, shortened: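 Fluorescence intensity of reporter-specific cDNA fragments, separated by capillary electrophoresis, gives the signal. Transfected HepG2 cells carrying cis-promoter reporter constructs are incubated with compound for 24 h; DMSO serves as baseline.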

[3] = ATG_NF_kB_CIS: Attagene CIS-FACTORIAL HepG2 Assay for human Nuclear Factor Kappa B (NF-kB) (AID 2282991); details: HepG2 Attagene cis-factorial NF-kB reporter mRNA; actives raise or lower the signal
Procedure, shortened: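 Fluorescence of labelled RT-PCR products separated by capillary electrophoresis gives reporter mRNA levels from transfected HepG2 cells exposed 24 h; values are fitted in both directions relative to DMSO.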

[4] = ATG_NRF2_ARE_CIS: Attagene CIS-FACTORIAL HepG2 Assay for human Nuclear Factor Erythroid 2 Related Factor 2 (NFR2) response to Antioxidant Response Elements (ARE) (AID 2282992); details: HepG2 Attagene ARE/NRF2 reporter, transcription factor activity; actives raise or lower the signal
Procedure, shortened: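 Readout: reporter mRNA quantified by RT-PCR plus FAM-labelled primer extension, HpaI digestion and capillary electrophoresis, 24 h after dosing transfected HepG2 cells. Gain or loss of signal is fitted bidirectionally against DMSO baseline.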

[5] = ATG_Oct_MLP_CIS: Attagene CIS-FACTORIAL HepG2 Assay for human Octamer-Binding Transcription Factor (Oct) (AID 2282993); details: HepG2 Attagene cis-factorial Oct reporter, mRNA; actives raise or lower the signal
Procedure, shortened: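 Using HepG2 cells bearing transfected cis-reporter constructs, mRNA induction was read after 24 h by fluorescent RT-PCR and capillary electrophoresis, with DMSO defining baseline for gain- or loss-of-signal fits.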

[6] = biological target: Cellular tumor antigen p53 (Homo sapiens) (UniProt P04637); assay: ATG_p53_CIS: Attagene CIS-FACTORIAL HepG2 Assay for human p53 Transcription Factor (AID 2282994); details: HepG2 p53 cis-element reporter, Attagene mRNA; actives raise or lower the signal
Procedure, shortened: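 Read-out: reporter mRNA by RT-PCR plus capillary electrophoresis with fluorescence detection. Human HepG2 liver cells carried transfected multi-reporter cis-element constructs, dosed 24 h. Gain or loss of signal fitted bidirectionally against DMSO control.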

[7] = biological target: human Peroxisome Proliferator-activated Receptor alpha (PPARa), PPARA (gene 5465) (UniProt Q07869); assay: ATG_PPARa_TRANS: Attagene TRANS-FACTORIAL HepG2 Assay for human Peroxisome Proliferator-activated Receptor alpha (PPARa) (AID 2283001; active means hit-call score of the fitted dose curve at least 0.9, where 1 is the maximum;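 on AC50: potency for gain of reporter signal over DMSO so agonist or activator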)
Procedure, shortened: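 Transient HepG2 transfection, GAL4-UAS reporters, NR-Gal4 chimeras; 24 h compound exposure. Readout: reporter transcripts by RT-PCR, 6-FAM primer extension, HpaI digest, capillary electrophoresis. Positive direction vs DMSO baseline.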

[8] = biological target: human Peroxisome Proliferator-activated Receptor delta (PPARd), PPARD (gene 5467) (UniProt Q03181); assay: ATG_PPARd_TRANS: Attagene TRANS-FACTORIAL HepG2 Assay for human Peroxisome Proliferator-activated Receptor delta (PPARd) (AID 2283002; active means hit-call score of the fitted dose curve at least 0.9, where 1 is the maximum)
Procedure, shortened: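 Fluorescence from capillary electrophoresis of labelled RT-PCR reporter fragments gives the signal; DMSO sets baseline. Cells: HepG2 transiently carrying GAL4-UAS reporter units plus chimeric nuclear receptor-Gal4 proteins, exposed to chemicals for 24 h.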

[9] = biological target: Nuclear receptor subfamily 1 group I member 2 (Homo sapiens) (UniProt O75469); assay: ATG_PXR_TRANS: Attagene TRANS-FACTORIAL HepG2 Assay for human Pregnane X Receptor (PXR) (AID 2283008; active means hit-call score of the fitted dose curve at least 0.9, where 1 is the maximum)
Procedure, shortened: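 Trans-factorial format: exogenous NR-Gal4 fusion activity, not endogenous factor, in transfected human HepG2 liver cells. After 24 h dosing, RNA isolated, reverse-transcribed, amplified and resolved by capillary electrophoresis; induction scored versus DMSO.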

[10] = biological target: Retinoic acid receptor alpha (Homo sapiens) (UniProt P10276); assay: ATG_RARa_TRANS: Attagene TRANS-FACTORIAL HepG2 Assay for human Retinoic Acid Receptor alpha (RARa) (AID 2283005; active means hit-call score of the fitted dose curve at least 0.9, where 1 is the maximum)
Procedure, shortened: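 HepG2 transiently transfected with multiplex GAL4-UAS reporter units including a human RARa–GAL4 chimera; 24 h compound exposure. Reporter mRNA quantified by RT-PCR, 6-FAM labeling and capillary electrophoresis; gain of signal versus DMSO.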

[11] = biological target: human Retinoic Acid Receptor gamma (RARg), RARG (gene 5916) (UniProt P13631); assay: ATG_RARg_TRANS: Attagene TRANS-FACTORIAL HepG2 Assay for human Retinoic Acid Receptor gamma (RARg) (AID 2283009; active means hit-call score of the fitted dose curve at least 0.9, where 1 is the maximum)
Procedure, shortened: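 Readout: reporter transcript levels via RT-PCR, 6-FAM primer-extension labelling, HpaI digestion and capillary electrophoresis. Cells: HepG2 carrying transfected RARg-GAL4 chimera plus UAS reporter set. Dosing 24 h; DMSO negative control.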

[12] = biological target: human RAR-related Orphan Receptor beta (RORb), RORB (gene 6096) (UniProt Q92753); assay: ATG_RORb_TRANS: Attagene TRANS-FACTORIAL HepG2 Assay for human RAR-related Orphan Receptor beta (RORb) (AID 2283010; active means hit-call score of the fitted dose curve at least 0.9, where 1 is the maximum)
Procedure, shortened: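 HepG2, transient MRTU transfection (GAL4-UAS reporters, exogenous NR-Gal4 chimeras); 24 h compound exposure; total RNA → RT-PCR → 6-FAM primer extension → HpaI digest → CE fluorescence. Positive direction vs DMSO baseline.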

[13] = BSK_3C_TissueFactor: BioMAP Diversity Plus: 3C Assay for Tissue Factor Biomarker Activity (AID 2282997); details: BioMAP 3C HUVEC, tissue factor biomarker readout; actives raise or lower the signal
Procedure, shortened: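 After a 24 h chemical exposure of primary human umbilical vein endothelial cells, Tissue Factor levels were quantified by ELISA.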

[14] = BSK_3C_uPAR: BioMAP Diversity Plus: 3C Assay for Urokinase-type plasminogen activator receptor (uPAR) Biomarker Activity (AID 2282998); details: BioMAP 3C HUVEC, uPAR biomarker ELISA; actives raise or lower the signal
Procedure, shortened: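 In this endothelial cell-based assay, human umbilical vein primary cells were treated with chemicals and harvested at 24 h. uPAR was quantified using ELISA, with gains or losses fitted relative to DMSO controls.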

[15] = BSK_3C_VCAM1: BioMAP Diversity Plus: 3C Assay for Vascular cell adhesion molecule 1 (VCAM1) Biomarker Activity (AID 2282999); details: BioMAP 3C HUVEC, VCAM1 ELISA, cytokine-stimulated; actives raise or lower the signal
Procedure, shortened: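 HUVEC primary cells, 24 h compound exposure; VCAM-1 by ELISA; gain/loss of signal fitted bidirectionally vs DMSO baseline.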

[16] = BSK_4H_Eotaxin3: BioMAP Diversity Plus: 4H Assay for Eotaxin 3 Biomarker Activity (AID 2283000); details: primary human endothelial cells (HUVEC); actives raise or lower the signal
Procedure, shortened: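 Chemicals were added to human umbilical vein endothelium cultures, and Eotaxin-3 was quantified by ELISA at 24 h. Values were derived by bidirectional fitting with DMSO serving as negative control and activity baseline.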

[17] = read-out: Intercellular Adhesion Molecule 1 (ICAM1), ICAM1 (gene 3383); assay: BSK_3C_ICAM1: BioMAP Diversity Plus: 3C Assay for Intercellular Adhesion Molecule 1 (ICAM1) Biomarker Activity (AID 2283003); details: primary human endothelial cells (HUVEC); actives raise or lower the signal
Procedure, shortened: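 ELISA read-out of ICAM-1; HUVEC (primary human), 3C system, 24 h post-dosing; bidirectional fit vs DMSO baseline.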

[18] = BSK_3C_Proliferation: Cell Proliferation Assessment in the BioMAP Diversity Plus: 3C Assay (AID 2283006); details: primary human endothelial cells (HUVEC);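 on AC50: potency may reflect either rise or fall in cell number versus DMSO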
Procedure, shortened: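 HUVEC, sub-confluent; 48 h chemical exposure; 10% TCA fix, 0.1% SRB stain, A560 total protein. Gain or loss of signal fitted both directions vs DMSO control.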

[19] = biological target: Peroxisome proliferator-activated receptor gamma (Homo sapiens) (UniProt P37231); assay: ATG_PPARg_TRANS: Attagene TRANS-FACTORIAL HepG2 Assay for human Peroxisome Proliferator-activated Receptor-gamma (PPARg) (AID 2283007; active means hit-call score of the fitted dose curve at least 0.9, where 1 is the maximum)
Procedure, shortened: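 Twenty-four hours after chemical dosing of transiently transfected HepG2 cells, isolated RNA was converted to cDNA, reporter sequences amplified and 6-FAM-labelled, then HpaI-digested and analysed by capillary electrophoresis. Signal increase against DMSO was fitted.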

[20] = biological target: human Retinoic Acid Receptor beta (RARb), RARB (gene 5915) (UniProt P10826); assay: ATG_RARb_TRANS: Attagene TRANS-FACTORIAL HepG2 Assay for human Retinoic Acid Receptor beta (AID 2283004; active means hit-call score of the fitted dose curve at least 0.9, where 1 is the maximum)
Procedure, shortened: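 Transient transfection of HepG2 with multiple reporter units → chemical dosing, 24 h → total RNA isolation → RT with oligo(dT) → reporter-specific PCR, 6-FAM primer extension, HpaI digest → capillary electrophoresis. Positive direction vs DMSO control.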

Measured: AC50

Myc proto-oncogene protein (Homo sapiens), sequence (P01106 whole entry, looked up, the tested form may be a part): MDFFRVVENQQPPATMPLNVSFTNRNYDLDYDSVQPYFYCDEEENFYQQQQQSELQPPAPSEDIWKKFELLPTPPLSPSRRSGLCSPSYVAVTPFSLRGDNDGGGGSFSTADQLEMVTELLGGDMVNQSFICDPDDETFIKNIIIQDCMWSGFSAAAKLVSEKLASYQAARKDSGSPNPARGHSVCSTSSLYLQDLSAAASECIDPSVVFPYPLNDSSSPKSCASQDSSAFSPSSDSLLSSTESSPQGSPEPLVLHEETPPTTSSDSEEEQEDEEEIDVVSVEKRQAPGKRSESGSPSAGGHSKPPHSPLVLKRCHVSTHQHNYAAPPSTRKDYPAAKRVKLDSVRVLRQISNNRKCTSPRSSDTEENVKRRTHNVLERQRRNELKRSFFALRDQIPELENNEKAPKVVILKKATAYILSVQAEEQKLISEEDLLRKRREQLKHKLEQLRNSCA
Cellular tumor antigen p53 (Homo sapiens), sequence (P04637 whole entry, looked up): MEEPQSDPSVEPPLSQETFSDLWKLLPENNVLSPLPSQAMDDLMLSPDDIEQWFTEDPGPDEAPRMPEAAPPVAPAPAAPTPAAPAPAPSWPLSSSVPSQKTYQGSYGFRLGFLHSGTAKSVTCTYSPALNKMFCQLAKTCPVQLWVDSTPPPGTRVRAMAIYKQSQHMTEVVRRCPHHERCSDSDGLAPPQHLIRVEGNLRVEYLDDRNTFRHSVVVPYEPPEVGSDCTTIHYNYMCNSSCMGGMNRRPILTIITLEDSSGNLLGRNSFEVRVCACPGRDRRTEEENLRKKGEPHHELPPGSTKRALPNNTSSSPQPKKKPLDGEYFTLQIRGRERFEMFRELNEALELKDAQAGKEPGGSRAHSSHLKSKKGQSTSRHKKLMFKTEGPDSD
human Peroxisome Proliferator-activated Receptor alpha (PPARa), PPARA (gene 5465), sequence (Q07869 whole entry, looked up, the tested form may be a part): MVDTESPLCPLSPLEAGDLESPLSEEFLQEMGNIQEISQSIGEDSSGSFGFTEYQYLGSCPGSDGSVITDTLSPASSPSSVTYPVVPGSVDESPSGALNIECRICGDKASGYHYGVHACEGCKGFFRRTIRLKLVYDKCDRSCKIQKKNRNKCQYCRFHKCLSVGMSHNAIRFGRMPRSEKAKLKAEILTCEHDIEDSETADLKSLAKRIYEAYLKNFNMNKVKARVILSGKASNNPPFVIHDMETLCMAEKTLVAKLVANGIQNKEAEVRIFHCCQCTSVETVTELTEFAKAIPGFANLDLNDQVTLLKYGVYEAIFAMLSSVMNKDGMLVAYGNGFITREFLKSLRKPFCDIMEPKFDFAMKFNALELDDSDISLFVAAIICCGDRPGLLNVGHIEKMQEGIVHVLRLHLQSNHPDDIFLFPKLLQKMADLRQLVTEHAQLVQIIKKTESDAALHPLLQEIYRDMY
human RAR-related Orphan Receptor beta (RORb), RORB (gene 6096), sequence (Q92753 whole entry, looked up, the tested form may be a part): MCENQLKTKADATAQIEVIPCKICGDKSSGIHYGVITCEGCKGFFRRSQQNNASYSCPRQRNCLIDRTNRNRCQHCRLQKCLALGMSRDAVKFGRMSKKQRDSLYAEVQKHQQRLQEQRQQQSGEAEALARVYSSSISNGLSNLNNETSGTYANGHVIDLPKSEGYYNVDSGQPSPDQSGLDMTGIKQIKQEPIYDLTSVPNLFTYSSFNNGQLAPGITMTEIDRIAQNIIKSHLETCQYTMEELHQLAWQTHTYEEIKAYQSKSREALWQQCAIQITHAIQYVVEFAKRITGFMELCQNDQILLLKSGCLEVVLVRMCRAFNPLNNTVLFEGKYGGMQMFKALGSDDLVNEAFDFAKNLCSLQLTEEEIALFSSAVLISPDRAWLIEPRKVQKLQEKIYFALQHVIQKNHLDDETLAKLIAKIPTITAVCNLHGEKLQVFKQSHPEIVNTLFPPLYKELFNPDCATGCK
human Retinoic Acid Receptor beta (RARb), RARB (gene 5915), sequence (P10826 whole entry, looked up): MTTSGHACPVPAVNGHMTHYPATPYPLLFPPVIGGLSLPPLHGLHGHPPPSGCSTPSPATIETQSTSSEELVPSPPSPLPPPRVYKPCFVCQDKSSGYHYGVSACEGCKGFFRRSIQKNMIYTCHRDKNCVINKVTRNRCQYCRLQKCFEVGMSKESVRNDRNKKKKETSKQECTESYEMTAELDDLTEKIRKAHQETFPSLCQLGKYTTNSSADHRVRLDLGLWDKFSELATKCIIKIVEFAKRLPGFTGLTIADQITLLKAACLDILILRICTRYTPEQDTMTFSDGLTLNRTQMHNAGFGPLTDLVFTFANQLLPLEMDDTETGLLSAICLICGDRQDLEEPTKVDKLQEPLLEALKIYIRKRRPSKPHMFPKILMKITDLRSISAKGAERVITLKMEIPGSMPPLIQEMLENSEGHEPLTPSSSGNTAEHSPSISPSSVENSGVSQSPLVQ
human Peroxisome Proliferator-activated Receptor delta (PPARd), PPARD (gene 5467), sequence (Q03181 whole entry, looked up, the tested form may be a part): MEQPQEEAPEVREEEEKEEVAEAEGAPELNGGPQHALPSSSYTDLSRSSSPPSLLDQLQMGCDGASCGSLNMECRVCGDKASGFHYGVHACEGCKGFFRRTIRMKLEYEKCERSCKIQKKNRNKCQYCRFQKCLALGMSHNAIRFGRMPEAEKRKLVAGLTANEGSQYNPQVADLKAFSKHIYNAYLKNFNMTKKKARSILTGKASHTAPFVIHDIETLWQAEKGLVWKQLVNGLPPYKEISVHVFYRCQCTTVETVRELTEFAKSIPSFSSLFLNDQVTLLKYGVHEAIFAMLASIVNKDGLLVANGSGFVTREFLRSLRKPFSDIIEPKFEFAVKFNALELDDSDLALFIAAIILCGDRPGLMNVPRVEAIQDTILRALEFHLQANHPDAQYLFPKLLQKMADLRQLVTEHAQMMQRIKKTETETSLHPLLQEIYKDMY
human Retinoic Acid Receptor gamma (RARg), RARG (gene 5916), sequence (P13631 whole entry, looked up, the tested form may be a part): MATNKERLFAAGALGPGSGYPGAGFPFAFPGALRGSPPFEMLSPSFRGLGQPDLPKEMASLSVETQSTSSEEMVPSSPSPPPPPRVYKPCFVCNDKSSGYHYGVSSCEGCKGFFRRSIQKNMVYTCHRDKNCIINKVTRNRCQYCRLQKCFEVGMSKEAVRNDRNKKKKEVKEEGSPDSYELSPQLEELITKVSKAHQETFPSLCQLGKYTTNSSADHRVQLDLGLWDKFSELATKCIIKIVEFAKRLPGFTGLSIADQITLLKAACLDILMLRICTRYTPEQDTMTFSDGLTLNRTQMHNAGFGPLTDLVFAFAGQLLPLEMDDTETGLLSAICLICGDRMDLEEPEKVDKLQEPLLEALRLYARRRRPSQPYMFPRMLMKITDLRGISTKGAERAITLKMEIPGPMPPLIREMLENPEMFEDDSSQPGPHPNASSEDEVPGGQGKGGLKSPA
Nuclear receptor subfamily 1 group I member 2 (Homo sapiens), sequence (O75469 whole entry, looked up, the tested form may be a part): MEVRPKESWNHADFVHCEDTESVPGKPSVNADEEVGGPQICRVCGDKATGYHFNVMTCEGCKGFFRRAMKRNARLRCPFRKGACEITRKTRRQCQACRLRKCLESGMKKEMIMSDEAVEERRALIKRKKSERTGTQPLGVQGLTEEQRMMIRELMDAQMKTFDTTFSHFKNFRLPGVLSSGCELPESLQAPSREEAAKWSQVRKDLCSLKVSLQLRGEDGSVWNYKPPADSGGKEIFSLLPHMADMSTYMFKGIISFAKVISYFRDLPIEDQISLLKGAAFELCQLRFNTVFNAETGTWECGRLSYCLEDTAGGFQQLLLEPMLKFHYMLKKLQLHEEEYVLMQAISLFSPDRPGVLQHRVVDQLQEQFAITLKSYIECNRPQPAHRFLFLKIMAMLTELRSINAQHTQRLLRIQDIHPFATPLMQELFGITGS
Peroxisome proliferator-activated receptor gamma (Homo sapiens), sequence (P37231 whole entry, looked up): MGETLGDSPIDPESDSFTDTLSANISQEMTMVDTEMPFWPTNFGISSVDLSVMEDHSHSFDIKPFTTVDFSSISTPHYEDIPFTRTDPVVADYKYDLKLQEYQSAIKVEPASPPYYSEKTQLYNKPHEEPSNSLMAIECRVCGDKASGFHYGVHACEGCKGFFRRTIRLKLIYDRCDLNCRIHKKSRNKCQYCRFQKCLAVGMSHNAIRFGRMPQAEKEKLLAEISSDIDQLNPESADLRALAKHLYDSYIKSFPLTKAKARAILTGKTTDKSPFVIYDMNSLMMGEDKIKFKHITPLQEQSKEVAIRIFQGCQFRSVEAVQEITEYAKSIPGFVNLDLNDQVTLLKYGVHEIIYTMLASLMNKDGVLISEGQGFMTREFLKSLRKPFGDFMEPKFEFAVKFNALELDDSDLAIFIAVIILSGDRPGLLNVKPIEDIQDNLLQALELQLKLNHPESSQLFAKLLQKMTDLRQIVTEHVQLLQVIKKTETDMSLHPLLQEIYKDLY
Retinoic acid receptor alpha (Homo sapiens), sequence (P10276 whole entry, looked up, the tested form may be a part): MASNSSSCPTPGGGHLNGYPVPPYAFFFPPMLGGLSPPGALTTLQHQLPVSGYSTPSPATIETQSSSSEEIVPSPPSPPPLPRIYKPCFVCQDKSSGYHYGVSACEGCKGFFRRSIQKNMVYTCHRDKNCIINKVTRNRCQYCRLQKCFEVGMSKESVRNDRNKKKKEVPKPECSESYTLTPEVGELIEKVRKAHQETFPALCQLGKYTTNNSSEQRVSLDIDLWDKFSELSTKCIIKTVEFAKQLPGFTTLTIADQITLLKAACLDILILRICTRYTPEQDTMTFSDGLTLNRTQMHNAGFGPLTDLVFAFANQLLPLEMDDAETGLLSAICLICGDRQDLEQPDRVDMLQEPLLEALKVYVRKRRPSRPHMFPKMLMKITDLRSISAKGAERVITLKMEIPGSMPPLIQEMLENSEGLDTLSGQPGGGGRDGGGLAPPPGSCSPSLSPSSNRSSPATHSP

N#CN=C(N)N
inactive: [1] | [2] | [3] | [4] | [5] | [6] | [7] | [8] | [9]

O=P(O)(O)CN(CP(=O)(O)O)CP(=O)(O)O
inactive: [1] | [2] | [3] | [4] | [5] | [6] | [8] | [10] | [9] | [11] | [12]

Cn1sc(Cl)cc1=O
inactive: [1] | [2] | [5] | [14] | [17] | [19] | [11]
active: [3] 139 µM | [4] 135 µM | [13] 16.2 µM | [15] 36.1 µM | [16] 28.2 µM | [18] 13.7 µM

CCCCCCCCCl
not listed: [7] | [13] | [14] | [15] | [16] | [17] | [18] | [20]
inactive: all other assays above

COc1cccc(C=O)c1
inactive: [1] | [2] | [3] | [4] | [5] | [6] | [20] | [9] | [12]

O=Cc1cccc(Oc2ccccc2)c1
not listed: [6] | [8] | [10] | [11] | [18]
inactive: all other assays above

CCOP(=O)(CN(CCO)CCO)OCC
inactive: [1] | [2] | [3] | [4] | [5] | [6] | [8] | [10] | [19] | [11] | [12]

COC(=O)c1sccc1S(=O)(=O)NC(=O)Nc1nc(C)nc(OC)n1
inactive: [1] | [2] | [3] | [4] | [5] | [13] | [15] | [16] | [8] | [17] | [9]

CCOP(=S)(OCC)Oc1nc(Cl)c(Cl)cc1Cl
active: [1] 69.6 µM | [4] 33.4 µM | [5] 117 µM | [15] 25.8 µM | [16] 27.9 µM | [19] 46.8 µM | [9] 5.64 µM
inactive: [2] | [3] | [13] | [8] | [17] | [12]

CCC[CH2][Sn]([CH2]CCC)([CH2]CCC)[O]C(=O)c1ccccc1
inactive: [1] | [2] | [3] | [5] | [6] | [7]
active: [4] 0.188 µM | [19] 0.0116 µM | [9] 0.344 µM

Nc1cccc(Cl)c1
inactive: [1] | [2] | [3] | [4] | [5] | [6] | [7] | [12]

Cl/C=C\C[N+]12CN3CN(CN(C3)C1)C2
inactive: [1] | [2] | [5] | [19] | [12]
active: [3] 53.6 µM | [4] 160 µM | [6] 173 µM

NNC(=S)NN
inactive: [1] | [2] | [3] | [4] | [5] | [6] | [19]

CNC(=O)O/N=C/C(C)(C)S(C)=O (stereo unspecified)
inactive: [1] | [2] | [3] | [5] | [6] | [7] | [20] | [9]
active: [4] 55.1 µM | [19] 41.1 µM

CCOC(=O)/C=C(C)/C=C/C[C@@H](C)CCCC(C)C
active: [1] 180 µM | [2] 182 µM | [3] 43.2 µM | [4] 56.5 µM | [5] 25 µM | [13] 15.6 µM | [15] 26.6 µM | [16] 30 µM | [7] 64.9 µM | [17] 30.2 µM | [19] 1.56 µM | [9] 5.32 µM
inactive: [8]

CC(=[OH+])/C=C(/C)[O-].CC(=[OH+])/C=C(/C)[O-].CC(=[OH+])/C=C(/C)[O-].[Al]
inactive: [1] | [2] | [3] | [4] | [5] | [6] | [7] | [19] | [9] | [12]

COP(=S)(OC)Oc1c(Cl)cc(C)cc1Cl
active: [4] 29.2 µM | [16] 5.75 µM | [9] 6.51 µM
not listed: [6] | [10] | [11] | [12] | [18] | [20]
inactive: all other assays above

COc1cc2c(cc1OC)[C@@]13CCN4CC5=CCO[C@H]6CC(=O)N2[C@H]1[C@H]6[C@H]5C[C@H]43
inactive: [1] | [2] | [3] | [4] | [5] | [6] | [7] | [19] | [9]

C[C@@H](Oc1ccc(Cl)cc1Cl)C(=O)O
active: [19] 49.4 µM
inactive: [1] | [2] | [3] | [4] | [5] | [6] | [7] | [11]

Nc1ncc([N+](=O)[O-])s1
active: [4] 73.2 µM | [13] 12.2 µM
not listed: [6] | [10] | [11] | [20]
inactive: all other assays above

N#CCc1ccc(Cl)cc1
inactive: [1] | [2] | [3] | [4] | [5] | [6] | [8] | [19] | [9]

Source: PubChem BioAssay (EPA / NIEHS)
